Laboratory results published in article PMC7819943, “Rice protein-binding microarrays: a tool to detect cis-acting elements near promoter regions in rice”.
Over roughly 68,000 sequences, “fluorescence intensity (a.u.)” has its median near 9,100; the highest 2% begin near 16,000. This excerpt belongs to a sample that is enriched for the highest values.

molecular target: OsWRKY34 (Oryza sativa, UniProt Q0JBA9 1-250); assay: protein-binding microarray (RPBM); PBS, 2% BSA, 51.3 ng/ul salmon testes DNA, 50 uM zinc acetate, 200 nM TF, 25 C, 1 h; high values mean tight binding; conditions: protein: recombinant; tags: N-terminal polyhistidine and DsRed monomer fusion (pET32a); label: CyDye5-dUTP incorporated in the synthesized complementary strand; 3' TTTTT single-stranded linker to array surface; dsDNA, one strand shown
Sequence (Q0JBA9 entry or part of it): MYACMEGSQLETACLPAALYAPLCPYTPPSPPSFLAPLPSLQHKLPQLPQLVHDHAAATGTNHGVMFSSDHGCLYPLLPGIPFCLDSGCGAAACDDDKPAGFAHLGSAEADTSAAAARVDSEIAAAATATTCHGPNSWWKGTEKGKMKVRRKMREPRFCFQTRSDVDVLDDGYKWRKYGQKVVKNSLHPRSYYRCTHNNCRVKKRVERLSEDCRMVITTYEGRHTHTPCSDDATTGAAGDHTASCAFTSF
In short: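 Binding signal is reported as fluorescence intensity per feature (arbitrary units) from an Axon 4000B scanner. Incubation used 200 nM of each Ni–NTA-purified, N-terminally polyhistidine- and DsRed-fused transcription factor from E. coli BL21-CodonPlus on a double-stranded custom Agilent array for 1 h at 25 °C, with 50 µM zinc acetate in the buffer, followed by washing.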

Sequence	binding signal
GTGGGGTTGGAGGAGGGAGGGAGCTAGCTATAGTTGCTAGCGGAGTCACCTAGTGCAG	9980 fluorescence intensity (a.u.)
TGTGTTGGATCGGTTGGACGCGCTCACTCGGTTTGGTTTGCGGAGTCACCTAGTGCAG	9730 fluorescence intensity (a.u.)
TTACTACTACCACTCGTTTTCTTGGCTTGGTTTGGTTTGGCGGAGTCACCTAGTGCAG	13000 fluorescence intensity (a.u.)
TCCCCTACCGCTGCCCACCGCCGTCCACCACCGCCTTTCTCGGAGTCACCTAGTGCAG	17000 fluorescence intensity (a.u.)
CAAATTACTTCCTTTTCAAAATCTAGGATACCGTTGACTTCGGAGTCACCTAGTGCAG	9460 fluorescence intensity (a.u.)
GGCTTGATTTCTTCTTTTTTCTAATTTTCATATGGCTATTCGGAGTCACCTAGTGCAG	9800 fluorescence intensity (a.u.)
GCTTGCCAACTTGTCCCAAATTTCCTTCGGCGTTTTTTCACGGAGTCACCTAGTGCAG	10800 fluorescence intensity (a.u.)
AGTGTTGACCAGCTTTGACCACCTTACCCAACTCCTTGTGCGGAGTCACCTAGTGCAG	17200 fluorescence intensity (a.u.)
GATGTTGTTTCCTTTCTTTGGTGGTTTGGTTTGGTTGGGTCGGAGTCACCTAGTGCAG	29300 fluorescence intensity (a.u.)
GCGATGGGAGGTGGGCGACGCGAGGGAGAGGGGAGAGGGGCGGAGTCACCTAGTGCAG	18500 fluorescence intensity (a.u.)
GGGAAGGGGAGGGGTGGGCGGAAGGGGACGCCGGTGGTGGCGGAGTCACCTAGTGCAG	17900 fluorescence intensity (a.u.)
TACTCCGTACAAATTTTCTTCTGGATCCCACCTCTGCTCTCGGAGTCACCTAGTGCAG	9050 fluorescence intensity (a.u.)
ATTCTGTAACCCGCTGCGGGCAACGGCCGGACGTGCAATCCGGAGTCACCTAGTGCAG	9630 fluorescence intensity (a.u.)
AATATTTTTTTTTACTGTTTTCACTTTGACCATTAATATTCGGAGTCACCTAGTGCAG	9790 fluorescence intensity (a.u.)
GTTTTTCCTCTCTGCTTGTAACGCGTGATGTAAAATTTTCCGGAGTCACCTAGTGCAG	11000 fluorescence intensity (a.u.)
CTGGTTGGTAGGTACTTGCTTGATTAGATTGGGTTTGGTTCGGAGTCACCTAGTGCAG	11500 fluorescence intensity (a.u.)
ACTTTTTTTGGTGACTATGTGTTTCCCTGTGGTGGGCTTCCGGAGTCACCTAGTGCAG	12000 fluorescence intensity (a.u.)
GCGAACTCCGAGCGCGGAGGTTGAGGCGGCGGCGAGCGTGCGGAGTCACCTAGTGCAG	9820 fluorescence intensity (a.u.)
TGGTTGAATTCTGGTTCGGGTATCCTCAATTTCGGGGTTTCGGAGTCACCTAGTGCAG	17700 fluorescence intensity (a.u.)
GTTCTGACTGTTGTGTTGTGGGTGTTTGGTTTATGAGCAGCGGAGTCACCTAGTGCAG	8430 fluorescence intensity (a.u.)
TCCAGAAGACACCCGCCTGCTCCACTGCCGTTCCTGTCGACGGAGTCACCTAGTGCAG	9120 fluorescence intensity (a.u.)
GTCTACTATCCTCTTTCATTGTCTTTTTGTTGGTTGGTTTCGGAGTCACCTAGTGCAG	17600 fluorescence intensity (a.u.)

Sequence	binding signal
GTTTCCATTTCTGTTATTTTTTATTTCAAATTTCATTCTTCGGAGTCACCTAGTGCAG	11800 fluorescence intensity (a.u.)
CACACCACACACTGATGCAACGGCACTTAAGCGCACGAAGCGGAGTCACCTAGTGCAG	8060 fluorescence intensity (a.u.)
AATGCAACCATTAAGTTGTCGTTTAGTTGACTTTGTCTACCGGAGTCACCTAGTGCAG	8690 fluorescence intensity (a.u.)
GGCCACGCCCGCCTCCGCGATCGTCCTCGCCGGCGACTGCCGGAGTCACCTAGTGCAG	8410 fluorescence intensity (a.u.)
CTGGGTGGGGAATTGGTTTAGTGAAGGATTAGTTGCTGATCGGAGTCACCTAGTGCAG	9770 fluorescence intensity (a.u.)
GGAGCGCTGGGAGGAAGGGCGTAGGGAGGGAGGGGTGAGGCGGAGTCACCTAGTGCAG	11600 fluorescence intensity (a.u.)
GGGTTCTTTCTGTAGTAGGGGTTTTTCTTTGTTTTCTCTTCGGAGTCACCTAGTGCAG	17700 fluorescence intensity (a.u.)
ATTATAAGTTGTTTCTTCTTAGGTTGTGTTTAGTTCCTTGCGGAGTCACCTAGTGCAG	9250 fluorescence intensity (a.u.)
TCTACGAGGGTTTTTGCGCTTTTGTTGCTCTCCGCTCCGCCGGAGTCACCTAGTGCAG	8160 fluorescence intensity (a.u.)
TCGTTAACTTTTTAATAAACGTTTGACCTTTCGTCTTATTCGGAGTCACCTAGTGCAG	10200 fluorescence intensity (a.u.)
TCCCCGCGGGCATGCCCGTTGCTGCGGGCGCAGCTCAATTCGGAGTCACCTAGTGCAG	8280 fluorescence intensity (a.u.)
CCCCACATCTTTTGCTAGCATGCCCCTACCCATTCATATTCGGAGTCACCTAGTGCAG	10500 ± 300 fluorescence intensity (a.u.)
CTGCCACGTCACATTTGCCGCCCTCTGGGAGGGCGATTTTCGGAGTCACCTAGTGCAG	8580 fluorescence intensity (a.u.)
AACACCGTTCCTCCGCCGCGCCGTCATTGCCACCGGCCTCCGGAGTCACCTAGTGCAG	9730 fluorescence intensity (a.u.)
CCTCAACCGTGACTCAGTTATTCAGTTCGACACCCAGCCGCGGAGTCACCTAGTGCAG	8070 fluorescence intensity (a.u.)
TTTATTTCCTAGATTAATTCTGATATGTTTCTATGTTTTACGGAGTCACCTAGTGCAG	9260 fluorescence intensity (a.u.)
ATCACCTTCACGTTCCGAGATGTGGCACGAATCCCGAGGACGGAGTCACCTAGTGCAG	8070 fluorescence intensity (a.u.)
GCTAGCGCTGGAATGGTCCTACTTCTTTCATTTACAACATCGGAGTCACCTAGTGCAG	8690 fluorescence intensity (a.u.)
ATTCCGCGCGCCGCCGCCGTCGCCGCCGCCGACGTCGCCGCGGAGTCACCTAGTGCAG	8920 fluorescence intensity (a.u.)
TTTTGGATTTTGTTTCATTTTTTTTACATGCATTGGATTACGGAGTCACCTAGTGCAG	8120 fluorescence intensity (a.u.)
GGGGTTTTTCTTATGTTAGTATATGTGTGGGATGTGTGAACGGAGTCACCTAGTGCAG	16800 fluorescence intensity (a.u.)
TGTTGTGTGTTAGTTGTGGTGGTAGCATTTTTTCCTGGTACGGAGTCACCTAGTGCAG	13000 fluorescence intensity (a.u.)

Sequence	binding signal
GACTGAGCTTTGTGGGTGGGTTGGTTGGTTGGTTATACAACGGAGTCACCTAGTGCAG	30500 fluorescence intensity (a.u.)
GTATACCTGCGCGTATACGGATGTTTTCGGCGTACATTAACGGAGTCACCTAGTGCAG	8390 fluorescence intensity (a.u.)
CTGGGTGTGGGTGTGGGTCTGGGTCTGGGTGGAAGAGGAACGGAGTCACCTAGTGCAG	21200 fluorescence intensity (a.u.)
TTCCCCATGTTTTTTTGCCCACTAACTCACTAGCCACCACCGGAGTCACCTAGTGCAG	10700 fluorescence intensity (a.u.)
TGGCATCATCGACCATACACTTTTGTCAATCCGTTCAGCTCGGAGTCACCTAGTGCAG	8910 fluorescence intensity (a.u.)
TTCTTTTGCCGTGCTCCCAGATTCTCCGGTCGCCACGACTCGGAGTCACCTAGTGCAG	8590 fluorescence intensity (a.u.)
CATTCACAACATCAAATTACATCTGCAGAGAGATCGCTCGCGGAGTCACCTAGTGCAG	33900 fluorescence intensity (a.u.)
TCCCACGATTTCCTTTCCTGCTTTTCTCATCCCTTTTGTTCGGAGTCACCTAGTGCAG	16500 fluorescence intensity (a.u.)
TGACTCTATTTTTTCCTTCGGTCTGCTGTCTGCACTCTGGCGGAGTCACCTAGTGCAG	11300 fluorescence intensity (a.u.)
GGTGGGACGTGGTGGGCGTCAAGGCGGCGGTGGGAGGGGACGGAGTCACCTAGTGCAG	20400 fluorescence intensity (a.u.)
AATTCCTGGCTACGCCACTGCTGCTCTATATATCAAGCCGCGGAGTCACCTAGTGCAG	8080 fluorescence intensity (a.u.)
GCTACTACTGCTGCTGCTGCTACTTATCCACCGCTTTTTTCGGAGTCACCTAGTGCAG	13600 fluorescence intensity (a.u.)
ACTCCGGCGGGTTAGGGTTTGGGGTTGGGGTGAGGGTAGGCGGAGTCACCTAGTGCAG	10900 fluorescence intensity (a.u.)
ACTCTATTTAGATATTTTCCCACGCATCCGTCTCCTCCTCCGGAGTCACCTAGTGCAG	9420 fluorescence intensity (a.u.)
GTGGGTTGGGCCAAAGAAAGGTAGGCTGAGTGGAGGGATGCGGAGTCACCTAGTGCAG	10400 fluorescence intensity (a.u.)
CATGTCACTATACTATTATATCCTATTATATCCTATAATACGGAGTCACCTAGTGCAG	8100 fluorescence intensity (a.u.)
TATTTGACTTCCGGCTTTTGTTTCCTTGATACTTTACTCTCGGAGTCACCTAGTGCAG	9780 fluorescence intensity (a.u.)
TTTTCAATTTTCTGGTTGAGTAGGGGTTCGGAATTTTCTTCGGAGTCACCTAGTGCAG	10600 fluorescence intensity (a.u.)
TTGTTCTTCTTTTTTGGTCTGGTTTTTTTTGTGGTTTCTTCGGAGTCACCTAGTGCAG	16700 fluorescence intensity (a.u.)
GTACATACCCGTATTATTTATCTGTCGCTATGTAGGATTTCGGAGTCACCTAGTGCAG	10500 fluorescence intensity (a.u.)
ATTTTTTTTGTCAAACTGCCACGAAAGCGTCACGTTAATACGGAGTCACCTAGTGCAG	8240 fluorescence intensity (a.u.)
TCACGCATCGGCGCCGCCCTCCGGCCAGCAGCGACTCGCCCGGAGTCACCTAGTGCAG	44600 fluorescence intensity (a.u.)

Sequence	binding signal
ACCAGTTAATGTACATTTGCAATTATATTTTGTTATTTTTCGGAGTCACCTAGTGCAG	8230 fluorescence intensity (a.u.)
ACATGTAAACTGTGCAATTGATTTTTTTTGTCCACATTTACGGAGTCACCTAGTGCAG	10400 fluorescence intensity (a.u.)
CCCATTCTAGATATTAACTACTAATCTGACTCTATTTTTTCGGAGTCACCTAGTGCAG	8880 fluorescence intensity (a.u.)
CTTGTGGATTTCGTTCGAGTTCTTGTGGTTTTGGATCGGGCGGAGTCACCTAGTGCAG	9590 fluorescence intensity (a.u.)
CGTTGGGAGTTGGGAGGGATGGGTGGTGCATCAAGATTGACGGAGTCACCTAGTGCAG	23500 fluorescence intensity (a.u.)
GGGGTTTGCTATTCTGGCTCTCTATTAAGCTCATAAAAAACGGAGTCACCTAGTGCAG	23500 fluorescence intensity (a.u.)
ACCCACTTTCGACTCCATGAATTTCATCACATTTGTTTTACGGAGTCACCTAGTGCAG	18600 fluorescence intensity (a.u.)
CACCGTTAACTTTTTATTACGTATTTGACCATTTGTCTTACGGAGTCACCTAGTGCAG	10200 fluorescence intensity (a.u.)
ATCTCCGCCGCCGCCGCCTCCTACTCGTCGCCCTCCTCCTCGGAGTCACCTAGTGCAG	10300 fluorescence intensity (a.u.)
GATTCATCGATCTTTTACGAGTACTATTTTTGTGATTATTCGGAGTCACCTAGTGCAG	11300 fluorescence intensity (a.u.)
GTCGGGTTCGGGTACTGTTGATGCTGATCGAGATGGTCCTCGGAGTCACCTAGTGCAG	8650 fluorescence intensity (a.u.)
ACCACTTGGCTTTCTTTCTTTTATCCGGTTAGTTCCGGCGCGGAGTCACCTAGTGCAG	8090 fluorescence intensity (a.u.)
CTCCCTCCCACTCCCCTTTTCGTAATTCCTTCCGCGCTTTCGGAGTCACCTAGTGCAG	8150 fluorescence intensity (a.u.)
ACTCCCTCCATTTTTTTAATTGACGACGCCATTGACTTTTCGGAGTCACCTAGTGCAG	9350 fluorescence intensity (a.u.)
CTGGCCGCCATCTCCGCCAATCTCGCTGAATCGGACGCCACGGAGTCACCTAGTGCAG	8460 fluorescence intensity (a.u.)
ACTCTTGGTATGTTCTGCTTAGATACACTGTGTTGCTTGCCGGAGTCACCTAGTGCAG	9380 fluorescence intensity (a.u.)
TCCTTGGGCTTTTTTTCTTGTTCGGGGTTGAGAGGCAATGCGGAGTCACCTAGTGCAG	18700 fluorescence intensity (a.u.)
CCTTCCCATGCTGCTGTGATGTGTCATACGCCGCCGCCACCGGAGTCACCTAGTGCAG	9920 fluorescence intensity (a.u.)
TTGACCTTTTCTTTGTTGAACGTTGACCGTTCCGTCTTATCGGAGTCACCTAGTGCAG	14300 fluorescence intensity (a.u.)
TCGCAGCAGCTGTTTTACCGGCTAGTTTTTTGCACACATCCGGAGTCACCTAGTGCAG	8600 fluorescence intensity (a.u.)
TGTCCAGTCGTCACCCTGCTGCTTCCCTGCCACTGCCCTACGGAGTCACCTAGTGCAG	17000 fluorescence intensity (a.u.)
ATGTGTGGATTTATAAGGGTGAGTATATGTGTTTCGGGAACGGAGTCACCTAGTGCAG	8140 fluorescence intensity (a.u.)
